Assay outcomes from PubChem.
ssDAF12 agonist: activates DAF-12 receptor from parasite S. stercoralis; AID 652126; HEK293 ssDAF-12/GRIP1 lit1-tk-luc reporter, luminescence; % of 3 µM dafachronic acid response; activation, % at 6.8 µM; 370,000 tested, 1% active;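 active = activation above the mean over all tested compounds plus 3 SD, cut at about 0.9% in these data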;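 note: 0% = DMSO-only wells and 100% = 3 µM delta7-dafachronic acid wells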
hgDAF12 agonist: hgDAF-12 agonism, primary luciferase screen. AID 687014. 370,000 tested, 1.8% active. activation, % at 6.8 µM. HEK293 GAL4-hgDAF12 UAS-luciferase reporter, agonist luminescence; normalized to butyrate control;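 active = activation above a cutoff set at the mean of all screened compounds plus 3 SD, cut at about 10% in these data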;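 note: 0% = DMSO wells and 100% = sodium butyrate wells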
hcDAF-12 act: H. contortus DAF-12 activation, primary screen; HEK293 hcDAF-12 lit1-tk-luc reporter, luminescence; 0% DMSO, 100% Δ7-dafachronic acid; activation, % at 6.8 µM; 370,000 tested, 1.4% active; AID 652067;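 active = activation above the mean of all tested compounds plus 3 SD, cut at about 5.5% in these data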;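 note: 100% = response to 3 µM Δ7-dafachronic acid high control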
AHR activator: activates the human aryl hydrocarbon receptor. P35869. AHR-responsive luciferase reporter cells, luminescence. activation, % at 5 µM. 320,000 tested, 2.5% active; in the data active = activation above about 47%;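 note: 0% = vehicle wells and 100% = reference agonist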
DAX1 inh-1: inhibits human nuclear receptor DAX1. P51843. inhibition, % at 6.75 µM. HEK293 Gal4-DAX1 luciferase reporter, luminescence. 340,000 tested, 0.99% active. AID 504766;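 active = inhibition above the mean over all tested compounds plus 3 SD, cut at about 4.2% in these data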;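 note: 0% = DAX1-transfected cells with DMSO and 100% = empty-vector control cells with DMSO; inhibition shows as a rise in luminescence from relieved DAX1 repression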
Target sequence (P51843 207-470 limits assumed): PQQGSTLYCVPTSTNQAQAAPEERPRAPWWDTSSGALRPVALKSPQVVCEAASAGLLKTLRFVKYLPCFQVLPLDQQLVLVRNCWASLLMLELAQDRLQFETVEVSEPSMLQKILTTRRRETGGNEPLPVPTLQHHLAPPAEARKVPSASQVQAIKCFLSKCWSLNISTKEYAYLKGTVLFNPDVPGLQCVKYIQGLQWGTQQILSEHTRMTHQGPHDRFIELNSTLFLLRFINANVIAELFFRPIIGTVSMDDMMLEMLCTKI
DAX1 inh-2: blocks DAX1 repression of SF-1 activated StAR promoter | HEK293T StAR-luciferase reporter, SF-1/DAX-1 repression relief | inhibition, % at 6.8 µM | 370,000 tested, 1.1% active | AID 652010;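 active = inhibition above the mean over all tested compounds plus 3 SD, cut at about 3.6% in these data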;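 note: 0% = DAX-1 cells with DMSO and 100% = cells lacking DAX-1 with DMSO; higher inhibition means more luminescence from relief of DAX-1 repression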
AHR act cf: human AHR activation, confirmation; AID 2845; shares compounds with AHR activator; activation, % at 9 µM; 2,300 tested, 87% active; human cells, AHR-responsive luciferase reporter, luminescence; in the data active = activation above about 49%;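 note: HepG2 hepatoma cells carrying a DRE-driven firefly luciferase reporter; 0% = vehicle wells and 100% = reference agonist wells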
PXR counter: activates human PXR in AHR activator counter-screen. shares compounds with AHR activator. cell-based PXR reporter, luciferase luminescence. activation, % at 11.6 µM. 2,300 tested, 88% active. AID 434939; in the data active = activation above about 11%;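 note: human hepatoma DPX-2 cells expressing full-length human PXR; 0% = DMSO and 100% = reference agonist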
Target sequence (O75469 whole entry, looked up): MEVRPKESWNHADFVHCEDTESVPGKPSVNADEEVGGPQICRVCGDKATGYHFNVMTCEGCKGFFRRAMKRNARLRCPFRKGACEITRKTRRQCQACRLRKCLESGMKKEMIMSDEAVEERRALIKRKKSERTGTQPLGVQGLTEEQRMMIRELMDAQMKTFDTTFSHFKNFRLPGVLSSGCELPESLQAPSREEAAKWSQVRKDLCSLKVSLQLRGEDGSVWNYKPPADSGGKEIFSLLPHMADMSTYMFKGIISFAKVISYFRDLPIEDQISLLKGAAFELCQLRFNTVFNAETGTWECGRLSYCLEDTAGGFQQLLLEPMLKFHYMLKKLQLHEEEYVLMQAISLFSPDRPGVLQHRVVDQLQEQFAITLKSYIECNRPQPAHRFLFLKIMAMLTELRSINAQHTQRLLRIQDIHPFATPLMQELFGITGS
DAX1 inh confirm: confirmation of human DAX1 (NR0B1) inhibitors; shares compounds with DAX1 inh-2; inhibition, % at 6.8 µM; AID 652134; 2,400 tested, 87% active; HEK293T StAR-promoter luciferase reporter, SF-1/DAX-1 repression;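 active = inhibition above the average of every tested compound plus 3 SD, cut at about 3.8% in these data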;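 note: 0% = DAX-1 cells with DMSO and 100% = no DAX-1 control cells with DMSO; active compounds raise luminescence by relieving repression of the StAR reporter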
SF1 AF2mut Luc: nonselective inhibitor or artifact in SF-1 mutant DAX1 counter-screen | shares compounds with DAX1 inh-2 | HEK293 StAR-luciferase, SF-1 AF2 mutant, luminescence | inhibition, % at 6.8 µM | 2,400 tested, 78% active;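 active = inhibition above the mean of all tested compounds plus 3 SD, cut at about 3% in these data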;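 note: 0% = DAX-1 transfected cells with DMSO and 100% = cells without DAX-1 with DMSO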
LXRb hcDAF ctr: counter-screen for hcDAF-12 agonists: agonists of human LXR-beta | activation, % at 6.8 µM | HEK293 Gal4-LXR tk-luc reporter, luminescence, 24 h; normalized: DMSO 0%, positive control 100% | 3,400 tested, under 10 active | shares compounds with hcDAF-12 act | AID 743027;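 active = mean percent activation of the reporter above a cutoff set as the average over tested compounds plus their standard deviation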
hcDAF12 ag: hcDAF-12 agonism, confirmation assay | shares compounds with hcDAF-12 act | HEK293 hcDAF-12 lit1-tk-luc reporter, luminescence; % of Δ7-dafachronic acid response | activation, % at 6.8 µM | 3,400 tested, 61% active | AID 743032;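 active = mean activation across triplicate tests above the threshold derived from the earlier primary screen, cut at about 5.5% in these data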;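 note: 0% = DMSO only wells and 100% = 3 µM Δ7-dafachronic acid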
Starred values were filed as active, the others as inactive; . = no result shown. Compounds with a hit are over-represented: about 5.7% of the library has one in this group of screens.

SMILES	ssDAF12 agonist	hgDAF12 agonist	hcDAF-12 act	AHR activator	DAX1 inh-1	DAX1 inh-2	AHR act cf	PXR counter	LXRb hcDAF ctr	hcDAF12 ag	others
O=C(OC12CCCN(C1)/C(=C/c1cccnc1)C2)c1ccco1 (stereo unspecified)	-0.7	-4.0	-1.5	.	.	-0.8	.	.	.	.
c1ccc2c(c1)oc1c(Nc3ccc4c(c3)OCCO4)ncnc12	0.6	12.2*	9.1*	95.3*	-0.1	3.6	109.7*	18.6*	1.4	6.4*
CC[C@@H]1CCCCc2ccccc2[C@H](C(=O)C[C@@H](O)CC(C)=O)OC1=O	-0.8	2.6	-1.5	0.2	-0.3	0.2	.	.	.	.
CCOc1ccc(NC(=O)Nc2ccc(Cc3ccncc3)cc2)cc1	-1.7	-2.7	-3.1	-0.7	-1.9	-1.3	.	.	.	.
Cc1cc(C)c(C)c(S(=O)(=O)N2CCN(c3ccc(O)cc3)CC2)c1C	-1.8	-5.3	-1.1	-0.2	-3.8	-1.8	.	.	.	.
O=C(Nc1ccccc1)N1CCc2ccccc2C1	0.4	10.8*	6.8*	103.0*	1.5	1.4	132.4*	16.4*	1.1	7.9*
c1ccc(-c2csc(Nc3ccccn3)n2)cc1	2.7*	17.6*	14.4*	139.1*	3.4	2.3	131.0*	15.9*	2.4	16.6*
O=c1[nH]c2ccccc2c2nc3ccccn3c12	1.7*	12.0*	8.1*	91.3*	1.6	1.1	117.1*	18.9*	0.5	9.5*
COCCOC(=O)/C(C#N)=C/c1cn(Cc2ccccc2)nc1-c1cccnc1	-1.0	0.2	0.4	5.6	-0.8	0.8	.	.	.	.
N#C/C(=C\c1ccc[nH]1)C(=O)Nc1ccccc1Cl	1.2*	5.0	11.1*	96.0*	1.9	2.6	99.5*	28.7*	0.9	11.7*
C=CCC[C@H](Cc1ccc(F)cc1)C(=O)OC[C@@H](NC(=O)[C@H](CC=C)CC(=O)NCCO)c1ccccc1	-1.4	-1.4	-0.5	-0.3	-0.8	-0.5	.	.	.	.
Nc1c(C(=O)c2ccccc2)oc2ccc(Br)cc12	1.3*	13.0*	9.9*	79.3*	5.7*	4.3*	119.9*	12.4*	1.0	8.3*
Fc1ccccc1/C=C/c1ccc2ccccc2n1	2.2*	14.9*	19.6*	88.6*	-3.5	5.8*	73.6*	6.7	1.2	13.4*	DAX1 inh confirm=14.0*;SF1 AF2mut Luc=3.5*
Cc1ccc2c(c1)cc1c(=O)n(CC(=O)NCCCc3ccccc3)nc(C)n12	-0.3	2.5	0.8	4.4	0.0	0.5	.	.	.	.
COc1ccc2cc(-c3ccon3)ccc2c1	-0.7	6.0	1.8	0.1	1.5	0.1	.	.	.	.
CCc1ccc(N=Nc2ccc(O)c3[nH]cnc23)cc1	1.0*	8.1	7.8*	100.9*	5.3*	0.7	92.9*	10.6*	0.3	8.6*
N/C(=N\OC(=O)c1cccc2ccccc12)c1ccc(Br)cc1	2.2*	-1.5	8.9*	96.0*	-1.7	0.2	98.9*	15.2*	-0.2	4.0
O=C(NC(=S)Nc1ccccc1O)c1ccccc1Cl	1.5*	12.5*	7.7*	89.0*	0.2	1.6	127.5*	20.9*	0.4	6.2*
CCc1cc2c(=O)n(CCC(C)C)c(=S)[nH]c2s1	-1.1	3.8	1.5	11.4	1.3	1.4	.	.	.	.
Oc1cccc2c3c(oc12)CCCC3	-1.1	1.3	0.6	1.1	.	-0.3	.	.	.	.
Cc1ccc(C(=O)c2oc3ccccc3c2N)cc1	0.6	11.3*	9.5*	112.9*	2.2	0.6	137.7*	22.1*	0.7	9.7*
O=c1[nH]c(-[n+]2ccc3ccccc3c2)c(/C=N/N=C(\[O-])c2ccccc2)s1	0.8	8.5	9.0*	83.7*	1.0	2.1	49.7*	20.4*	-0.1	0.6
Cn1ccsc1=NC(=O)c1ccc(OC(F)(F)F)cc1	-0.2	10.3	8.2*	98.0*	4.1	0.4	109.1*	23.8*	0.7	4.2
Cc1ccccc1C(=O)O/N=C(\N)c1ccccc1	0.9*	8.4	10.4*	79.4*	3.6	3.0	95.0*	8.2	2.4	25.1*
CCOCCCN(C(=O)Cn1nnc(-c2ccc(C)o2)n1)C(C(=O)NC1CCCC1)c1ccc(C)o1 (stereo unspecified)	-0.9	1.0	-2.5	.	-0.5	-0.1	.	.	.	.
SMILES	ssDAF12 agonist	hgDAF12 agonist	hcDAF-12 act	AHR activator	DAX1 inh-1	DAX1 inh-2	AHR act cf	PXR counter	LXRb hcDAF ctr	hcDAF12 ag	others
O=C(/C=C/Nc1ccc(F)cc1F)c1cccs1	2.4*	20.9*	12.0*	86.5*	-2.6	6.1*	108.1*	86.1*	1.4	15.3*	DAX1 inh confirm=8.3*;SF1 AF2mut Luc=1.5
CCC1CCCCN1C(=O)CSc1nnc(CNC(=O)c2c(F)cccc2Cl)o1 (stereo unspecified)	-1.3	0.4	-0.5	-1.4	-0.6	-0.4	.	.	.	.
Cn1c(CNc2ccc(Cl)cc2)nc2ccccc21	2.9*	12.7*	16.2*	87.0*	2.0	4.3*	139.3*	36.0*	1.0	11.1*
COc1cc(/C=N/N2CCOCC2)ccc1OCc1ccc(Cl)cc1	-0.5	9.9	3.0	-2.2	1.4	3.4	.	.	.	.
Cc1ccccc1NC(=O)/C(C#N)=C\c1ccsc1	-0.7	7.2	7.4*	83.6*	1.1	-0.1	49.6*	62.3*	0.0	6.9*
S=c1nc(-c2ccccc2)c(-c2ccccc2)n[nH]1	-1.3	2.6	-0.5	0.1	1.3	-0.2	.	.	.	.
NC(=O)c1c(NC(=O)c2ccccc2)sc2c1CCC2	2.1*	15.3*	15.6*	124.6*	4.5*	1.4	146.1*	24.1*	1.8	18.8*
CC(=C\c1ccco1)/C=C(\C#N)C(=O)NCCc1c[nH]c2ccccc12	-1.4	-3.9	0.5	13.6	-0.5	0.0	.	.	.	.
COc1ccc(O)c(-c2cc(-c3ccc(F)cc3)n[nH]2)c1	1.0*	8.9	7.6*	95.6*	2.1	1.2	159.0*	15.0*	1.1	6.3*
